Assay results: publication PMC5540273 (PLoS ONE, 2017)

These compounds were tested on PAK4. Conditions: concentration: 1 μM, replicates: in singlicate; n = 1.
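Also: KINOMEscan kinase panel screen.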

Row | SMILES | %Inh [%]
1 | c1ccc(-c2n[nH]cc2Nc2ccnc3ccccc23)nc1 [GW694077] | 20
2 | COC(=O)Nc1nc2ccc(Oc3ccc(NC(=O)Nc4cc(C(F)(F)F)ccc4F)cc3)cc2n1C.Cl [GW692089] | 0
3 | Cn1cc(-c2ccc3c(c2)CCN3C(=O)Cc2cccc(Cl)c2)c2c(N)ncnc21 [GSK2606590] | 0
4 | CC(C)(C)c1ccc2nccc(Nc3cccc(O)c3)c2c1 [GW856795] | 23
5 | COc1cc(Nc2nccc(N3CCC(NC(=O)Nc4cccc(C(C)=O)c4)C3)n2)cc(OC)c1OC (stereo not drawn) [GSK1379753] | 0
6 | O=C(Nc1n[nH]c2nc(-c3ccc(O)cc3)ccc12)C1CC1 [SB-710363] | 0
7 | c1ccc(-c2cnc3nccnn23)cc1 [AH20685] | 0
8 | CN(C)Cc1ccc(-c2ccc3c(Nc4ccc(Oc5ccccn5)cc4)ccnc3c2)o1 [GW567148] | 0
9 | NCCCC(NC(=O)c1cc(Br)c(-c2ccnc3[nH]ccc23)s1)c1ccccc1.O=C(O)C(F)(F)F.O=C(O)C(F)(F)F (stereo not drawn) [GSK1287544] | 2
10 | CCS(=O)(=O)c1ccc(OC)c(Nc2nccc(-c3c(-c4cccc(NC(=O)c5c(F)cccc5F)c4)nn4ncccc34)n2)c1 [GSK326180] | 0
11 | Cl.Cl.NCC(NC(=O)c1cc(-c2ccccc2)c(-c2ccnc3[nH]ccc23)s1)c1ccccc1 (stereo not drawn) [GSK1321561] | 0
12 | Clc1ccc(-c2nn3ncccc3c2-c2ccnc(Nc3ccc4c(c3)OCCO4)n2)cc1 [GW829116] | 0
